Among all 6,200 compounds or so, about 2,900 (47%) were called active. The set was probably picked from earlier hits. The list shows a part of the results. Unmarked numbers belong to inactive results. Cut-off read from the data, not from the text of the source: active = inhibition above about 50%; inactive = the rest.
Test: Mycobacterium tuberculosis growth inhibition, primary screen (AID 1259343)
Conditions: inhibition: at 10 µM, active compounds read high; outcome: 10 uM

SMILES	inhibition
CC(=O)Nc1nc(COc2ccc(Cl)cc2Br)cs1	41.2%
CCCc1nc(-c2ccc(S(N)(=O)=O)cc2)cs1	-6.09%
CCc1c(C)nc(-n2nc(C)cc2NC(=O)Cc2ccc(OC)cc2)[nH]c1=O	99.1% (active)
Cc1ccc(Oc2ccc3c(C4CC4)noc3n2)cc1F	64.9% (active)
COc1ccc(C(C)Nc2ccc(C#N)cn2)cc1F (stereo not given)	94.3% (active)
CS(=O)(=O)c1ccc([C@@H](O)[C@@H](CO)NC(=O)C(Cl)Cl)cc1	44.5%
COC(=O)Cc1ccc(C(=O)CCl)s1	92.5% (active)
Cc1ccccc1Cc1nnc(CN(CC(C)O)c2ccccc2)o1 (stereo not given)	80.1% (active)
COCCc1noc(C2CC2c2ccc(C)s2)n1 (stereo not given)	90.7% (active)
COc1ccc(CC(=O)Nc2cc(-c3cccs3)nn2-c2nc(C)c(C)c(=O)[nH]2)cc1	99.9% (active)
CCCCc1nnc(NC(=O)C2Cc3ccccc3S2)s1 (stereo not given)	54.4% (active)
CCOC(=O)c1nn(-c2cccc(Cl)c2)c2nc(-c3cccs3)c(C#N)c(=O)n12	52.1% (active)
O=C1/C(=C/c2cc3ccccc3o2)Oc2cc(O)ccc21	3.03%
CNC(=O)C1Sc2nc3scc(-c4ccccc4)c3c(=O)n2N=C1C (stereo not given)	41.4%
CN(C)c1ccc(NC(=O)C2C[C@H]2c2ccccc2)cc1C(=O)NC1CCCCC1 (stereo not given in full)	20%
OCCNc1nc(-c2ccccc2)c2cc(Br)ccc2n1	3.07%
Clc1cccc(OCOCOc2cccc(Cl)c2)c1	1.77%
CC(C)Cc1nc(CN(C)Cc2ccc3c(c2)CCO3)no1	21.8%
C(=Cc1ccccc1)C=NNc1nn[nH]n1	86.6% (active)
Cc1ccc(-c2noc(COc3ccc(C(C)C)cc3)n2)cc1	95.7% (active)
COc1cccc(Oc2ccc(C(F)(F)F)cc2NC(C)=O)c1	82.6% (active)
CC(=NNc1ncc(Cl)cc1Cl)c1ccc(Cl)s1	30.7%
Cc1nc(N)sc1N=Nc1ccc(Br)cc1	23.2%
Cn1c(Cl)cnc1C1CC(c2cc(Cl)ccc2O)=NN1 (stereo not given)	101% (active)
CN(Cc1ccc2ccccc2c1)C(=O)COc1ccccc1F	38.5%
CC(C)c1cc(C(=O)NC2CC2)nn1-c1nc2ccccc2s1	94.4% (active)
O=C(NCCc1ccco1)c1ccc(Br)cc1F	5.5%
O=C(CNC(=O)c1cccc(F)c1)N=Nc1c(O)n(CCc2ccccc2)c2ccccc12	-16.1%

SMILES	inhibition
COc1cccc(Oc2ccc3c(C4CC4)noc3n2)c1	93% (active)
CC(C)c1nc2c(c(=O)c3ccccc3n2C)c(=O)n1Cc1ccccc1	-29.9%
CN(Cc1ccccc1)C(=O)NCCc1ccc2c(c1)CCO2	66.7% (active)
CC1Sc2ccc(C(=O)N(C)Cc3cccc(Cl)c3)cc2NC1=O (stereo not given)	30.6%
CC(C)c1cc(CN(C)C(=O)CC23CC4CC(CC(C4)C2)C3)no1	32.9%
CC(C)(C)NC(=O)[C@H]1CC[C@H]2[C@@H]3CC[C@H]4NC(=O)C=C[C@]4(C)[C@H]3CC[C@]12C	86.4% (active)
CC(=NNC(N)=S)C12CC3CC(CC(C3)C1)C2	14.6%
CC(=NNC(=O)c1ccoc1C)c1ccc2c(c1)Nc1ccccc1S2	75.1% (active)
CCOC(=O)CSc1ncnc2c1nnn2Cc1ccc(Cl)cc1	-17.6%
Cc1ccc(COc2ccc3c(C4CC4)noc3n2)cc1F	94.2% (active)
CCc1nc2sc3c(NCC4CCCO4)ncnc3c2c2c1CCCC2 (stereo not given)	57.2% (active)
O=C(NCCc1ccc(F)cc1)c1ccc(-c2cccc(Cl)c2)s1	28.2%
O=[N+]([O-])c1ccc(C2CN=C(Nc3ccccc3)O2)cc1 (stereo not given)	74% (active)
O=C(OCC(=O)N1CCN(c2ccc(F)cc2)CC1)c1ccc(O)cc1	87.3% (active)
Cc1ccc(OCCCCNC(=O)c2ccc(Br)o2)cc1	92.2% (active)
O=C(Cc1ccc(-c2ccccc2)cc1)NCC(c1ccsc1)N1CCCC1 (stereo not given)	37.7%
CCCc1nc2oc3ccccc3c(=O)c2c(=O)n1-c1ccc(C)cc1	-28%
Cc1cnn(C2CN(c3ccc(S(=O)(=O)C(F)(F)F)cc3)C2)c1	84.2% (active)
COCc1ccccc1CNC(=O)CN1CCC(C)Sc2ccccc21 (stereo not given)	-20.7%
O=C1O/C(=C/Br)CCC1c1cccc2ccccc12 (stereo not given)	102% (active)
COc1cccc(-c2ccnc3[nH]n(-c4ccccc4)c(=O)c23)c1	46.4%
COc1ccc(-c2nc(CN(C)Cc3ccc4nsnc4c3)c(C)o2)c(C)c1C	12.7%
Cc1c(CN2CCCC(C(=O)Nc3cccc(-n4cccn4)c3)C2)[nH]c2ccccc12 (stereo not given)	35.5%
CC(C)(Cc1ccc2ccccc2c1)NC[C@@H](O)COc1cccc(Cl)c1C#N	87.4% (active)
CC(NC(=O)c1ccc(-c2ccccc2F)s1)C(=O)N1CCCCC1 (stereo not given)	18.5%
OC(CN1CCCC1)Cn1c2ccc(Cl)cc2c2cc(Cl)ccc21 (stereo not given)	-9.02%
O=C(Nc1ccc(Oc2ccccc2)nc1)C1CCN(C(=O)c2cccs2)CC1	77.1% (active)
